# Sampled rows, rich in hits. Any-hit rate of the full collection: about 4.8%.
# DAX1 inh-1 – inhibitors of DAX1 repression of SF-1 activated StAR promoter | HEK293T StAR-luciferase reporter, SF-1/DAX-1 repression relief | 370,000 compounds, 1.1% hits | inhibition, % at 6.8 µM;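 active = inhibition above the mean over all tested compounds plus 3 SD, cut at about 3.6% in these data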;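 note: higher inhibition means more luminescence from relief of DAX-1 repression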
# hgDAF12 agonist – hgDAF-12 agonism, primary luciferase screen. HEK293 GAL4-hgDAF12 UAS-luciferase reporter, agonist luminescence; normalized to butyrate control. activation, % at 6.8 µM. 370,000 compounds, 1.8% hits;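 active = activation above a cutoff set at the mean of all screened compounds plus 3 SD, cut at about 10% in these data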
# DAX1 inh-2 – inhibits human nuclear receptor DAX1. HEK293 Gal4-DAX1 luciferase reporter, luminescence. 340,000 compounds, 0.99% hits. AID 504766. P51843. inhibition, % at 6.75 µM;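 active = inhibition above the mean over all tested compounds plus 3 SD, cut at about 4.2% in these data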;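 note: inhibition shows as a rise in luminescence from relieved DAX1 repression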
# Target sequence (P51843 207-470 limits assumed): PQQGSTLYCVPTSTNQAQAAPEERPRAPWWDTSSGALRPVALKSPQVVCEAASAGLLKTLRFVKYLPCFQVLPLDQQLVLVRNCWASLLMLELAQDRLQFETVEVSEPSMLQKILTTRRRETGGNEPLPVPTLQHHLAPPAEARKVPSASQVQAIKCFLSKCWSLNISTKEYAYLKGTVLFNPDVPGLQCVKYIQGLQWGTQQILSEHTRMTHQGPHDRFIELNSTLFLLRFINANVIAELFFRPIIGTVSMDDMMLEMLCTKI
# ssDAF12 agonist – activators of S. stercoralis DAF-12 nuclear receptor; activation, % at 6.8 µM; 370,000 compounds, 1% hits; HEK293 ssDAF-12/GRIP1 lit1-tk-luc reporter, luminescence; % of 3 µM dafachronic acid response;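 active = activation above the mean over all tested compounds plus 3 SD, cut at about 0.9% in these data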
# SMARCA2 act – activators of SMARCA2 function; activation, % at 9.1 µM; 370,000 compounds, 1% hits; MG213 cells, MMTV-luciferase reporter, dexamethasone, overnight; AID 652017; in the data active = activation above about 7.8%
# hcDAF-12 act – activates DAF-12 receptor from parasite H. contortus. activation, % at 6.8 µM. HEK293 hcDAF-12 lit1-tk-luc reporter, luminescence; 0% DMSO, 100% Δ7-dafachronic acid. AID 652067. 370,000 compounds, 1.4% hits;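 active = activation above the mean of all tested compounds plus 3 SD, cut at about 5.5% in these data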
# A number is an active result; 0 = inactive; - = not tested or not shown.
SMILES,DAX1 inh-1,hgDAF12 agonist,DAX1 inh-2,ssDAF12 agonist,SMARCA2 act,hcDAF-12 act
O=C(CSc1ncnc2ccccc12)c1ccc2c(c1)OCCO2,0,0,0,0,0,0
COc1cc(/C=N/N=C2/NC(=O)C(CC(=O)O)S2)ccc1OCc1ccc(Cl)cc1 (stereo unspecified),0,12,0,0,0,0
O=C(c1cc(COc2ccc3c(c2)CCCC3)on1)N1CCCC1,4.0,0,0,0,0,0
CCOC(=O)C1CCN(C(=O)c2cc(COc3ccc(F)cc3F)on2)CC1,0,12,0,0,0,0
Nc1nc(SCC(=O)Nc2ccc(OCc3ccccc3)cc2)n[nH]1,0,0,5.2,0,0,0
CCOc1ccccc1-n1nnnc1SCc1nc2ccccc2s1,0,0,0,3.6,0,0
CCOC(=O)[C@]12CCCC=C1N(Cc1ccc(OC)cc1)C(=O)[C@@H]2CC(=O)NCCCN1CCCC1=O,0,0,-,0,0,0
COc1cccc(=O)c2c(C)n(CC(=O)c3ccccc3)c(C)c12,0,0,0,1.5,0,0
COc1ccc(S(=O)(=O)NCC2CCCN(Cc3cccnc3)C2)cc1 (stereo unspecified),0,0,4.3,0,0,0
CCN1CCCC1CNC(=O)Cn1nc(C)n2c(cc3cc(F)ccc32)c1=O (stereo unspecified),0,0,0,0,0,0
CCCc1ccc(-c2cc(C(=O)NN3CCOCC3)c3ccccc3n2)cc1,0,0,0,0,0,0
COC(=O)[C@H]1C[C@@]2(N3CCCC3)c3ccccc3N[C@H]2N1S(C)(=O)=O,0,0,-,0,0,0
c1ccc2c(c1)Nc1cc3ccccc3cc1S2,0,0,0,0,0,6.5
CC(C)N1Cc2nnn(Cc3ccccc3)c2-c2ccccc2S1(=O)=O,0,0,-,0,0,0
Cc1ccc(Cl)c(OCC(=O)Nc2cccnc2)c1,0,0,0,0,0,0
O=C(COc1ncnc2ccccc12)c1ccc2c(c1)OCCO2,0,11,0,0,0,0
COC(=O)C1=C(C)N(Cc2ccc(C(F)(F)F)cc2)C(=NCc2ccccc2)NC1c1ccc(C(F)(F)F)cc1 (stereo unspecified),0,0,-,0,0,0
N#C/C(=C\Nc1ccccc1O)c1nc2ccccc2o1,0,0,0,0,0,6.3
CC(=O)Oc1ccc(/C=C2/Oc3ccccc3C2=O)cc1,0,0,5.3,0,0,0
COc1ccc(NC(=O)c2cc3ccccc3oc2=O)c(OC)c1,0,11.0,0,0,0,0
COc1cc(/C=C2/C(=N)N3N=C(CC(=O)N4CCOCC4)SC3=NC2=O)ccc1OC(C)c1ccccc1 (stereo unspecified),0,0,0,2.2,0,0
O=C(Nc1ccc(NC(=O)c2cccs2)cc1)c1cccs1,0,0,0,0,0,0
COc1cccc(C(=O)NOCc2ccccc2)c1OC,4.4,0,0,0,0,0
CCN(CC)c1ccc(NC(=O)Nc2ccccc2)cc1,0,12,0,0,0,0
COc1ccc(/C=C(\C#N)C(=O)OCC(=O)NC(C)c2ccccc2)cc1 (stereo unspecified),0,0,0,0,0,0
SMILES,DAX1 inh-1,hgDAF12 agonist,DAX1 inh-2,ssDAF12 agonist,SMARCA2 act,hcDAF-12 act
O=C(CSc1nnc(-c2ccccc2)n1-c1ccc(Cl)cc1)Nc1cccc2ccccc12,0,0,-,0,0,0
c1ccc(Cn2ccc3ccc(-c4ccc5ccn(Cc6ccc7ccccc7c6)c5c4)cc32)cc1,0,0,-,0,0,0
O=c1oc2ccccc2c(N2CCCC2)c1[N+](=O)[O-],0,0,4.7,0,0,0
COc1ccc(-c2csc(N3CCOCC3)n2)cc1OC,0,11,0,0,0,0
CCCn1c(/C=N/Nc2nc3ccccc3[nH]2)nc2ccccc21,0,0,0,0,0,0
O=C(Cn1cnc2ccccc2c1=O)c1ccc(Br)cc1,0,12,0,0,0,0
CCS(=O)(=O)Nc1cccc(C2=NN(S(=O)(=O)c3ccc(C)cc3)C(c3cccs3)C2)c1 (stereo unspecified),0,0,0,0,0,0
COc1ccc(S[C@]2(C(=O)N3CCOCC3)CC(=O)N(c3ccsc3)[C@@H]2c2ccc(OC)cc2)cc1,0,0,-,0,0,0
Cc1[nH][nH]c(=O)c1C(c1cc(Br)ccc1O)c1c(C)[nH][nH]c1=O,0,0,0,0,0,0
Nc1c(Cl)ncnc1N/N=C/c1cccnc1,0,0,5.0,0,0,0
CCN(CC)c1cc(-c2ccccc2)ncn1,0,0,0,0,0,0
COc1ccc(-c2ccc(SCC(=O)NC3CCCCC3)nn2)cc1,0,0,0,0,0,0
O=C(O)CSCc1nc2scc(-c3ccccc3)c2c(=O)[nH]1,0,0,5.8,0,0,0
O=C(C(=O)N1CCC(CNC(=O)C2COc3ccccc3O2)CC1)c1cc2ccccc2o1 (stereo unspecified),0,0,-,0,0,0
Cc1ccc(C(=O)NC2CCCCN(Cc3cccc(Cl)c3)C2=O)c(C)c1 (stereo unspecified),0,0,-,0,0,0
CN1C2=N[C@H](c3cccc(C(F)(F)F)c3)CC(=O)N2/C(=C\c2ccccc2)[C@H]1c1ccccc1,-,0,-,0,-,0
CCCC1NC(=O)c2cc3ccccc3cc2-n2c1nc1cc(Cl)ccc1c2=O (stereo unspecified),0,0,0,1.4,0,0
CC(C)(C)c1ccc(/C=N/Nc2cccc(C(=O)O)c2)cc1,4.0,12,0,0,0,0
C/C(Cn1cnc([N+](=O)[O-])n1)=N\NC(=O)c1ccccc1,0,0,4.3,0,0,0
Cc1c(Cl)cnc(NC(=O)COC(=O)CCS(=O)(=O)c2ccccc2)c1Cl,0,0,0,0,0,0
Cn1ccnc1SCC(=O)Nc1ccc(Oc2ccccc2)cc1,0,0,0,0,0,0
CC(=O)Nc1ccc(-c2cc(NC(C)=O)n(-c3ccccc3)n2)cc1,0,0,0,0,0,0
Nc1c(C(=O)NCc2ccc3c(c2)OCO3)nnn1Cc1cccc(F)c1,0,0,0,0,0,0
O=C(Nc1ccc2[nH]ncc2c1)c1ccccc1Br,0,12.4,0,0,0,0
O=C(N/N=C/c1c[nH]c2ccccc12)c1cccc(Cl)c1,0,0,0,1.4,0,0
COCCCNC(=O)c1ccc(OC)c(OC2CCN(C(C)C)CC2)c1,0,0,5.2,0,0,0

# Screens as filed in PubChem BioAssay.
